High-throughput results from PubChem.
KB-3-1 cytotox – kills parental KB-3-1 adenocarcinoma cells | KB-3-1 viability, CellTiter-Glo ATP luminescence, 72 h | Potency, µM (series often up to 46.1 µM), usual class: cytotoxic | 400,000 compounds, 1.4% hits | AID 1347075; further: on the % scale 0 is the no-effect control and ±100 the full control effect; nearly all actives have a fitted effect of over 60% in size
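KB-3-1 cells, DMEM (no phenol red) + 10% FBS; compound by pin transfer, 72 h, 37 °C. Readout: CellTiter-Glo luminescence after 10 min. Data normalized, curve-fitted.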
HT1080 IDH1KD tx – HT-1080 IDH1 knockdown cell toxicity (counter line); Potency, µM (top dose mostly 46.1 µM), for inactives: at the highest dose activity, negative = toxicity, hits mostly cytotoxic; AID 686971; 360,000 compounds, 2% hits; HT-1080 IDH1 knockdown viability, ATP luminescence, 48 h;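 further: 0% = DMSO wells and -100% = cell-free medium wells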
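Cytotoxicity counter-line: IDH1KD HT-1080, 48 h, CellTiter-Glo. Curves classed by r2, magnitude and activity.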
HT1080-NT tox – kills 2HG-producing HT-1080-NT fibrosarcoma cells; HT-1080-NT fibrosarcoma viability, CellTiter-Glo ATP luminescence, 48 h; Potency, µM (series often up to 46.1 µM), for the others: at the top dose activity, negative = less viability, hits mostly cytotoxic; 360,000 compounds, 1.6% hits;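 further: NT is the 2HG producing partner of a matched IDH1 knockdown line; 0% = DMSO-treated cells and -100% = media-only wells without cells; nearly all actives have a fitted effect of over 55% in size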
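750 cells/well, RPMI + 5% FBS; 2 h settle, compound pin-transfer, 48 h at 37 degrees C. CellTiter-Glo 10 min RT, luminescence. Normalized to DMSO and media-only wells.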
KB-V1 MDR tox – KB-V1 MDR subline cytotoxicity; AID 1347076; KB-V1 MDR cells viability, CellTiter-Glo, 72 h; 400,000 compounds, 3.4% hits; Potency, µM (series often up to 46.1 µM), usual class: cytotoxic; further: on the % scale 0 is the no-effect control and ±100 the full control effect; nearly all actives have a fitted effect of over 60% in size
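Following 72 h at 37 degrees C with compound, KB-V1 cell viability was read by CellTiter-Glo luminescence, medium being phenol-red-free DMEM plus 10% FBS; concentration-response parameters came from normalized, curve-fitted qHTS data.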
MCF10A rereplic – DNA re-replication induction in MCF 10a cells; MCF 10A DNA re-replication, Hoechst nuclear intensity, 48 h; Potency, µM (doses to about 46.1 µM), inactives show at the top dose activity, positive = re-replication, hits mostly activators; 350,000 compounds, 2.9% hits; further: % of control where 0% means no effect; nearly all actives have a fitted effect of over 50% in size
SW480 rerep – DNA re-replication induction in SW480 cells; SW480 DNA re-replication, Hoechst DNA content imaging, 48 h; Potency, µM (top dose mostly 46.1 µM), for inactives: at the highest dose re-replication activation, hits mostly activators; 340,000 compounds, 1.8% hits; AID 624297; further: % of control where 0% means no effect; nearly all actives have a fitted effect of over 55% in size
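Per well, 250 cells were exposed to pinned compound for 48 hr. Nuclear DNA was visualised with Hoechst (40 min, 37 C) and total object intensity recorded by fluorescence scanning.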
* = called active by the depositor; i = inactive; ? = inconclusive; nt = no result given. Compounds with a hit are over-represented: about 8% of the library has one in this group of screens. The call rests on the fitted dose curve; in most records, active means well fitted curve in the direction sought with a large enough effect; inconclusive means small, poorly fitted or top-dose-only effect, or another doubt; inactive means no such curve, though single readings can be large; an effect the other way counts as inactive or inconclusive. Potency means the concentration at half of the fitted maximal effect.

SMILES | KB-3-1 cytotox | HT1080 IDH1KD tx | HT1080-NT tox | KB-V1 MDR tox | MCF10A rereplic | SW480 rerep
N/C(=N\OC(=O)c1ccc2c(c1)OCO2)c1ccc(Cl)cc1 | i | ? | 7.3% | i | 16.4µM* | ?
CC(C)(C)n1nnnc1C(c1cccnc1)N1CCN(c2cccc(C(F)(F)F)c2)CC1 (stereo not given) | i | -8.4% | 0.1% | ? | 6.1% | -1.1%
OC[C@@H]1CN(Cc2ccccc2)C[C@H](n2cnc3c(N4CCN(c5ccccc5)CC4)ncnc32)O1 | i | 1.3% | -11.8% | ? | nt | nt
CCN(C(=O)COC(=O)c1ccc(OCc2c(C)noc2C)cc1)c1ccccc1 | i | -3.1% | 3.0% | i | 11.9% | -0.9%
CC1CCN(C(=S)Nc2ccc(F)cc2)CC1 | ? | -43.7% | -26.3% | ? | ? | -4.4%
COc1ccc(NC(=O)c2nc(S(C)(=O)=O)ncc2N(Cc2ccc(C)cc2)Cc2ccco2)cc1Cl | i | nt | nt | i | nt | nt
Cc1ccc(NS(=O)(=O)c2ccc3c(c2)N(C)C(=O)CC(=O)N3C)cc1Cl | i | nt | nt | ? | nt | nt
O=C(O)c1ccccc1NS(=O)(=O)c1ccc(NN=Cc2ccccc2F)c([N+](=O)[O-])c1 | i | 0.3% | -2.8% | ? | -1.4% | -3.4%
Cc1ccc(/C=N/NC(=O)c2ccc3ccccc3c2)s1 | 5.8µM* | 2.31µM* | ? | ? | 4.61µM* | 4.11µM*
O=C(NCCN1C(=O)S/C(=C\c2ccc(OC(F)F)cc2)C1=O)c1cnccn1 | 5.8µM* | ? | ? | 8.2µM* | 5.8µM* | 5.8µM*
Cc1ccc(-c2csc3ncnc(SCC(N)=O)c23)cc1 | i | -25.0% | -18.2% | ? | -0.1% | -8.1%
COc1ccc(/C=C/C(=O)Nc2ccc(OC)nc2)cc1 | ? | -14.3% | -2.6% | i | 0.1% | -0.4%
CCCCCC(=O)Nc1ccc2ccccc2c1 | i | -1.9% | -3.6% | i | ? | -1.0%
O=C(c1ccccc1)c1nn(-c2cccc(Cl)c2)c2nc(-c3ccccc3)cc(=O)n12 | ? | 0.9% | -0.3% | 4.11µM* | -7.2% | 15.2%
O=C(Nc1ccc2nc(-c3cccs3)c(-c3cccs3)nc2c1)N1CCOCC1 | i | ? | -16.8% | 16.4µM* | 18.4µM* | 23.1µM*
Cc1c(CCO)sc[n+]1CCc1ccccc1 | i | nt | nt | i | nt | nt
S=C(NCCCN1CCN(CCCNC(=S)NC2CCCCC2)CC1)NC1CCCCC1 | i | ? | ? | ? | ? | ?
CCCCn1c(=O)[nH]c(=O)c2c1nc(COC(=O)c1c(C)noc1C)n2CCC | i | 4.2% | 7.3% | 4.11µM* | 3.9% | -2.2%
COc1ccc(-c2ccc(=O)n(CC(=O)NC3CCc4ccccc43)n2)cc1OC (stereo not given) | i | 8.9% | 10.8% | ? | -10.1% | -24.2%
COc1ccc(C(C[N+](=O)[O-])C2(c3ccc(OC)c(OC)c3)C(=O)c3ccccc3C2=O)cc1 (stereo not given) | ? | 20.6µM* | ? | ? | ? | 3.26µM*
CC(=O)Nc1scc(C)c1-c1nc2ccccc2s1 | i | -25.6% | -20.0% | i | 20.6µM* | 191.3%
CCOC(=O)C1=C(C)NC(C)=C(C(=O)OCC)C1c1cc2ccc(C)cc2[nH]c1=O | 6.51µM* | 8.2µM* | 18.4µM* | i | ? | ?
CCN(CC)C(=O)[C@H]1CC(CC(=O)NCC23CC4CC(CC(C4)C2)C3)C(=O)N2CCc3c([nH]c4ccccc34)[C@]12C (stereo not given in full) | i | 7.4% | 11.1% | i | ? | 23.1µM*
